Compound activity as filed in PubChem.
Hits are enriched below; roughly 3.4% of the tested compounds scored in any of these assays.
Bim-Mcl-1 – human Bim-Mcl-1 interaction inhibition. Q07820. 0.1% of 190,000 active. AID 1009. Bead-based flow cytometry, Bim peptide-Mcl-1 binding. inhibition, % at 10 µM; in the data active = inhibition above about 40%;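 also: 0% = no compound tracer wells and 100% = peptide blocker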
Mcl1 Noxa PPI – disrupts binding of human Mcl-1 to Noxa peptide. 1.5% of 220,000 active. Q07820. TR-FRET Mcl-1/Noxa peptide binding, 2 h. inhibition, % at 21.7 µM;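 active = compounds that cut the protein-peptide binding signal by more than 50% relative to plate controls in a single-dose test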;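 also: His-tagged Mcl-1 with rhodamine Noxa BH3 peptide and terbium anti-His antibody; 0% = Mcl-1 plus Noxa peptide wells and 100% = peptide-only wells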
p47phox inh – blocks human p47phox regulatory protein of NADPH oxidases | P14598 | 0.53% of 220,000 active | inhibition, % at 24.7 µM | p47phox/p22phox peptide binding, fluorescence polarization, 2 h;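 also: 0% = p47phox with labelled peptide and 100% = labelled peptide alone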
Target sequence (P14598 whole entry, looked up): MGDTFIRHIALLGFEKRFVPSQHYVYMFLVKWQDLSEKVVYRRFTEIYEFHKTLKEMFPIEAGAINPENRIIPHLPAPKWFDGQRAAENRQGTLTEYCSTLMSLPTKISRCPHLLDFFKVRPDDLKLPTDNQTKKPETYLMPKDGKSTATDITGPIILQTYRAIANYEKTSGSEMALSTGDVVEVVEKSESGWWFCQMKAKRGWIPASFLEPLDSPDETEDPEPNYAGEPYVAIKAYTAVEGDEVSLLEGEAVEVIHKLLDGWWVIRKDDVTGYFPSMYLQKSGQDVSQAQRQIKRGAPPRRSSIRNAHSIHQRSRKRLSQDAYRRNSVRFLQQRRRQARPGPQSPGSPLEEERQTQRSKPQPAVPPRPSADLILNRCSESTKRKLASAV
14-3-3 Bad PPI – disrupts binding of bovine 14-3-3 zeta to phospho-Bad peptide | TR-FRET 14-3-3zeta/Dy647-pBad peptide displacement, 1 h | P63103 | 0.71% of 220,000 active | AID 781 | inhibition, % at 21.7 µM;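 active = inhibition above about 70%, limit read from the data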;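 also: 0% = full 14-3-3 plus peptide FRET controls and 100% = background without 14-3-3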
eIF4E 4G PPI – eIF4E/eIF4G interaction inhibition in translation initiation | TR-FRET eIF4E-eIF4GI(517-606) binding, 2 h | inhibition, % at 21.7 µM | 0.37% of 220,000 active;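 also: 0% = full FRET control wells and 100% = background wells lacking eIF4GI fragment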
Mcl1 Bid PPI – disrupts binding of human Mcl-1 to Bid peptide; TR-FRET Mcl-1/Bid-Dy647 peptide binding, 1536-well; inhibition, % at 21.7 µM; 0.97% of 220,000 active; AID 1021;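 active = compounds that cut the binding signal by more than half at the single screening dose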;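 also: His-tagged Mcl-1 with europium anti-His antibody binding Bid BH3 peptide; 0% = Mcl-1 plus peptide wells and 100% = peptide-only wells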
* hit, by the source's call; . = no result given; [ ] = dose if it differs, or a comment.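 The calls were made as follows, unless noted: active = inhibition above about 30% (limit read from the data); inactive = the rest.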

SMILES	Bim-Mcl-1	Mcl1 Noxa PPI	p47phox inh	14-3-3 Bad PPI	eIF4E 4G PPI	Mcl1 Bid PPI
COc1ccccc1OCc1ccc(C(=O)Nc2ccc(Cl)cn2)o1	2	-6	-6	-3	6	-11
COc1cccc(N2CCN(C3CC(=O)N(c4ccc(F)c(Cl)c4)C3=O)CC2)c1 (stereo not given)	-7	-8	-13	10	2	-14
Cc1c(C(=O)Nc2ccc(S(=O)(=O)NCC3CCCO3)cc2)cccc1[N+](=O)[O-] (stereo not given)	0	2	-1	2	1	-24
S=c1nc(-c2sccc2OCc2ccc(Cl)cc2Cl)[nH][nH]1	-1	11	-2	-7	0	-39
Cc1nccn1CC(O)COC1CCCCC1 (stereo not given)	0	18	-19	49	-7	62*
CN(C)CCOC(=O)c1ccc2c(c1)S(=O)(=O)c1ccccc1C2=O	.	-22	4	5	35*	-9
Cc1ccc(C(=O)NCCc2csc(-c3cccnc3)n2)cc1	-1	-10	-13	6	5	-10
CCCOC(=O)c1ccc(NC(=O)c2cc(Cl)ccc2OC)cc1	-4	6	-6	1	5	-61
O=C(Nc1ccccn1)c1cc2cc([N+](=O)[O-])ccc2s1	0	36	11	47	5	8
O=C1c2ccccc2-c2onc3ccc(NCc4ccco4)c1c23	35	9	-235	-5	4	57*
Cc1ccc(NC(=O)CN2C(=O)S/C(=C\c3cccn3-c3cccc(C(=O)O)c3)C2=O)c(C)c1	4	93*	-94	1	11	45
CNC(=O)CSc1cn(CC(=O)N(C(C)C)C(C)C)c2ccccc12	0	8	-2	-19	2	-51
C=CCC(C)(NCc1ccccc1)c1ccco1 (stereo not given)	2	4	2	72*	8	23
CC(=O)NC(Cc1cccc(F)c1)C(=O)NC1CCN(c2nnnn2-c2ccccc2)CC1 (stereo not given)	-5	-6	0	-6	-1	-5
COC(=O)c1cccc(NC(=S)Nc2cccc(Cl)c2Cl)c1	-4	35	-12	-4	6	98*
COC(=O)C1c2ccccc2-c2ccccc21	-1	10	10	78*	2	6
CCOC(=O)N1CCN(Cc2cn3ccccc3n2)CC1	-6	8	-15	62	4	56*
Cc1cc(O)c(Oc2cc(C)cc(O)c2O)c(O)c1	-3	61*	-3	5	0	-8
CCn1cc(/C=C/C(=O)Nc2ccn(Cc3c(F)c(F)cc(F)c3F)n2)cn1	-8	54*	0	12	0	7
CCNc1ccc(S(=O)(=O)NCCN(C)C)cc1[N+](=O)[O-]	-1	-4	-4	-13	-5	-26
Oc1c(C=Nc2ccc(Cl)cn2)sc2ccccc12	.	28	-8	8	7	12
CN(CC(=O)Nc1sccc1C#N)C1CCCCC1	-4	61*	-15	-15	7	-6
CCn1c(CSc2nc3ccccc3s2)nnc1SCC(=O)c1ccc(O)c(O)c1	-1	62*	-19	-10	-1	-99
COc1cc(OC)c2c(c1O)OC(c1ccccc1)CC2=O (stereo not given)	-3	54*	-25	12	5	-6
Cc1cccc(C2Nc3ccccc3C(=O)N2NC(=O)c2ccc([N+](=O)[O-])cc2)n1 (stereo not given)	-6	6	-2	74*	0	0
CCOC(=O)N1CCC(NC(=O)C2CCN(S(=O)(=O)N3CCCC3)CC2)CC1	-2	1	7	-1	-14	-28
Fc1ccc(CSc2ccc(-c3ccco3)nn2)cc1	-4	4	-3	-5	0	61*
CC(C)=CCN1CCN(Cc2cn[nH]c2C2CCCCC2)CC1CCO (stereo not given)	0	8	5	-12	1	-9
